Activity calls are given as the source filed them.
Each compound was assayed on XIP peptide (Xip251-270) binding (assay: small-molecule binders of XIP peptide, primary screen, biochemical, small-molecule microarray, fluorescence 635/667 nm, 0.1 µg/mL protein (AID 1182)). Settings: fluorescent protein binding, 635 nm, higher = more signal, called active from +8 up or from −8 down.
`COCCCNC(=O)[C@@]1(C)c2ccccc2C(=O)N(c2ccc(C)cn2)[C@H]1c1ccc(CO)cc1` was tested, and the composite z-score was -0.625 (inactive).
In the case of `O=C1O[C@@H](c2ccccc2)[C@@H](c2ccccc2)N2[C@@H](c3ccc(O)cc3)[C@]3(C(=O)Nc4ccc(C#CC5(O)CCCCCC5)cc43)[C@@H](C(=O)N3CCN(c4ncccn4)CC3)[C@H]12`, the composite z-score is reported as 0.328 (inactive).
In the case of `COC(=O)C(CC#Cc1ccc2c(c1)[C@]1(C(=O)N2)[C@H](c2ccc(O)cc2)N2[C@H](c3ccccc3)[C@H](c3ccccc3)OC(=O)[C@H]2[C@@H]1C(=O)O)C(=O)OC`, the composite z-score is reported as -0.173 (inactive).
For `C=CC[C@@]1(C(=O)NCCN2CCOCC2)N=C(c2ccc(OCCCO)cc2)O[C@@H]1c1ccccc1`, the composite z-score was 0.202 (inactive).
For `NC(=O)[C@H]1[C@@H]2C(=O)O[C@@H](c3ccccc3)[C@@H](c3ccccc3)N2[C@@H](c2ccc(O)cc2)[C@]12C(=O)Nc1ccc(C#CC3(O)CCCCCC3)cc12`, the composite z-score was 0.366 (inactive).
In the case of `CC(C)C[C@@H]1NC(=O)[C@@]23C(=O)N[C@@H](Cc4ccccc4)C2[C@H](C)[C@@]2(C)O[C@H]2C3/C=C/C/C=C\CNC(=O)[C@@H]2CCCN2C1=O` (stereo partly specified), the composite z-score is reported as -0.0982 (inactive).
For `[N-]=[N+]=NCc1ccccc1[C@H]1OC(c2ccc(OCCCO)cc2)=N[C@@]1(Cc1ccccc1)C(N)=O`, the composite z-score was 1.78 (inactive).
`CCOC(=O)C1=CC[C@@H](c2ccccc2)N(S(=O)(=O)c2ccc(C)cc2)[C@H]1C=C(C)C` was tested, and the composite z-score was 0.568 (inactive).
In the case of `CCCCC(=C=CC[C@H](O)c1cccc(OCCO)c1)C[C@H](O)COCc1ccccc1`, the composite z-score is reported as 1.4 (inactive).
With `CN(C)C(=O)[C@]1(Cc2ccccc2N=[N+]=[N-])N=C(c2ccc(OCCCO)cc2)O[C@@H]1c1ccccc1CN=[N+]=[N-]` the composite z-score was 0.304 (inactive).
In the case of `COC(=O)[C@@]1(Cc2ccccc2)[C@H]2c3cc(C(=O)N(C)C)n(Cc4ccccn4)c3C[C@H]2CN1C(=O)c1ccccc1`, the composite z-score is reported as 1.08 (inactive).
In the case of `COC(=O)[C@]1(Cc2ccccc2CN=[N+]=[N-])N=C(c2ccc(OCCCO)cc2)O[C@@H]1c1ccccc1CN=[N+]=[N-]`, the composite z-score is reported as 0.319 (inactive).
In the case of `C=CCN1C(=O)[C@@]2(O[C@@H](CCn3cc([C@H](O)c4ccccc4)nn3)[C@H]([Si](C)(C)c3ccc(OC)cc3)[C@H]2C)c2cc(NC(=O)c3ccc(OC)cc3)ccc21`, the composite z-score is reported as 0.593 (inactive).
With `CCCC[C@@H](O)C1=C(COc2ccccc2)Cn2c(=O)n(-c3ccccc3)c(=O)n2[C@H]1CO` the composite z-score was 1.52 (inactive).
With `CC[C@@H]1[C@@H]2C3C(=O)N(CC)C(=O)C3CC(=O)[C@@H]2[C@H](c2ccc(C)cc2)N1S(=O)(=O)c1ccc(C)cc1` (stereo partly specified) the composite z-score was -0.363 (inactive).
`COc1ccc([Si](C)(C)[C@@H]2[C@@H](CC(=O)N3Cc4ccccc4C[C@H]3CO)O[C@]3(C(=O)N(Cc4cccc(N5CCCCC5=O)c4)c4ccccc43)[C@H]2C)cc1` was tested, and the composite z-score was 1.63 (inactive).

These compounds were tested on XIP peptide (Xip251-270) (assay: small-molecule binders of XIP peptide, primary screen, biochemical, small-molecule microarray, fluorescence 635/667 nm, 0.5 µg/mL protein (AID 1183)). Settings: small-molecule microarray binding, fluorescence 635 nm; higher = more signal.
For `Cc1cc(C)c(C(O)C2C=CC3C(=O)N(c4ccccc4)C(=O)C3N2Nc2ccccc2)c(C)c1` (stereo unspecified), the composite z-score was 0.79.
`CC(C)NC(=O)[C@@]1(Cc2ccccc2I)c2ccccc2C(=O)N(Cc2ccccc2C(F)(F)F)[C@H]1c1ccc(CO)cc1` gave a composite z-score of 0.815.
Work on `COc1ccc(CCNC(=O)[C@@H]2c3ccccc3C(=O)N(Cc3ccccc3)[C@H]2c2ccc(CO)cc2)cc1` yielded a composite z-score of 0.619.
Work on `COC(=O)C(CC#Cc1ccc2c(c1)[C@]1(C(=O)N2)[C@H](c2ccccc2OCCO)N2[C@H](c3ccccc3)[C@H](c3ccccc3)OC(=O)[C@H]2[C@@H]1C(=O)Nc1nc2ccccc2s1)C(=O)OC` yielded a composite z-score of 0.727.
In the case of `C=CCN1C(=O)[C@@]2(O[C@@H](CCO)[C@H]([Si](C)(C)c3ccc(OC)cc3)[C@H]2C)c2cc(NC(=O)[C@H](C)O)ccc21`, the composite z-score is reported as 0.603.
`O=C(O)[C@]1(CCS(=O)(=O)c2ccccc2)N=C(c2ccc(OCCCO)cc2)O[C@@H]1c1ccccc1` showed a composite z-score of -0.374.
Work on `CC1=C2[C@@H](CCc3ccccc3)OB(O)C[C@@H]2[C@@H]2C(=O)C=CC(=O)[C@@H]2C1` yielded a composite z-score of 0.403.
For `CN(C)C(=O)[C@@]1(CCC(=O)OC(C)(C)C)COC(c2ccc(OCCCO)cc2)=N1`, the composite z-score was 0.846.
For `COCCOC(=O)N1C(=O)[C@@]2(c3cc(C#CCC(C(=O)OC)C(=O)OC)ccc31)[C@H](C(=O)N1CCCCCCC1)[C@H]1C(=O)O[C@H](c3ccccc3)[C@H](c3ccccc3)N1[C@@H]2c1ccc(O)cc1`, the composite z-score was 0.729.
For `COc1ccc([Si](C)(C)[C@@H]2[C@@H](CCO)O[C@]3(C(=O)N(Cc4ccccc4)c4ccc(N5CCCCC5=O)cc43)[C@H]2C)cc1`, the composite z-score was 0.565.
`Cc1ccc(N2C(=O)c3ccccc3[C@](C)(C(=O)NC(C)C)[C@@H]2c2ccc(CO)cc2)nc1` showed a composite z-score of 0.677.
`COC(=O)[C@]1(Cc2ccccc2N=[N+]=[N-])N=C(c2ccc(OCCCO)cc2)O[C@@H]1c1ccccc1` showed a composite z-score of 0.797.
For `C=CC[C@]1(C(=O)NCC(O)CO)N=C(c2ccc(OCCCO)cc2)O[C@H]1c1ccccc1N=[N+]=[N-]` (stereo partly specified), the composite z-score was 0.159.
`C=C(/C(=C/C[C@@H](OC(C)=O)c1ccccc1OCCO)c1cnc2ccccc2c1)C(C)C` gave a composite z-score of 0.339.
For `CCN(CC)c1ccc(N2CC=CC34O[C@@H]5/C=C\CCCOC(=O)C5[C@H]3C(=O)N(CCCCCCO)[C@@H]4C2=O)cc1` (stereo partly specified), the composite z-score was 0.897.
`COCCCNC(=O)[C@@]1(Cc2ccccc2N=[N+]=[N-])N=C(c2ccc(OCCCO)cc2)O[C@H]1c1ccccc1CN=[N+]=[N-]` showed a composite z-score of 0.763.
With `COc1ccccc1CN1C(=O)c2ccccc2[C@@]2(Cc3ccccc3N(C3CC3)C2=O)[C@@H]1c1ccc(CO)cc1` the composite z-score was 0.53.
In the case of `COC(=O)C(CC#Cc1ccc2c(c1)[C@]1(C(=O)N2)[C@H](c2ccc(OCCO)cc2)N2[C@H](c3ccccc3)[C@H](c3ccccc3)OC(=O)[C@H]2[C@@H]1C(=O)O)C(=O)OC`, the composite z-score is reported as 0.862.
`CC(C)CCC[C@@H](C)[C@H]1CC[C@@]2(C)C3=C(CC[C@]12C)[C@@]1(C)CC[C@H](OC(=O)C(C)(C)C)C(C)(C)C1CC3` (stereo partly specified) was tested, and the composite z-score was -0.0722.
In the case of `COCCCNC(=O)[C@@]1(C)c2ccccc2C(=O)N(c2ccc(C)cn2)[C@H]1c1ccc(CO)cc1`, the composite z-score is reported as 0.892.
`O=C1O[C@@H](c2ccccc2)[C@@H](c2ccccc2)N2[C@@H](c3ccc(O)cc3)[C@]3(C(=O)Nc4ccc(C#CC5(O)CCCCCC5)cc43)[C@@H](C(=O)N3CCN(c4ncccn4)CC3)[C@H]12` gave a composite z-score of 0.559.
`COC(=O)C(CC#Cc1ccc2c(c1)[C@]1(C(=O)N2)[C@H](c2ccc(O)cc2)N2[C@H](c3ccccc3)[C@H](c3ccccc3)OC(=O)[C@H]2[C@@H]1C(=O)O)C(=O)OC` was tested, and the composite z-score was 0.665.
`C=CC[C@@]1(C(=O)NCCN2CCOCC2)N=C(c2ccc(OCCCO)cc2)O[C@@H]1c1ccccc1` showed a composite z-score of 0.638.
For `NC(=O)[C@H]1[C@@H]2C(=O)O[C@@H](c3ccccc3)[C@@H](c3ccccc3)N2[C@@H](c2ccc(O)cc2)[C@]12C(=O)Nc1ccc(C#CC3(O)CCCCCC3)cc12`, the composite z-score was 0.836.
`CC(C)C[C@@H]1NC(=O)[C@@]23C(=O)N[C@@H](Cc4ccccc4)C2[C@H](C)[C@@]2(C)O[C@H]2C3/C=C/C/C=C\CNC(=O)[C@@H]2CCCN2C1=O` (stereo partly specified) was tested, and the composite z-score was -0.791.
`[N-]=[N+]=NCc1ccccc1[C@H]1OC(c2ccc(OCCCO)cc2)=N[C@@]1(Cc1ccccc1)C(N)=O` was tested, and the composite z-score was 0.852.
`CCOC(=O)C1=CC[C@@H](c2ccccc2)N(S(=O)(=O)c2ccc(C)cc2)[C@H]1C=C(C)C` showed a composite z-score of 0.721.
With `CCCCC(=C=CC[C@H](O)c1cccc(OCCO)c1)C[C@H](O)COCc1ccccc1` the composite z-score was 0.752.
Work on `CN(C)C(=O)[C@]1(Cc2ccccc2N=[N+]=[N-])N=C(c2ccc(OCCCO)cc2)O[C@@H]1c1ccccc1CN=[N+]=[N-]` yielded a composite z-score of 0.312.
`COC(=O)[C@@]1(Cc2ccccc2)[C@H]2c3cc(C(=O)N(C)C)n(Cc4ccccn4)c3C[C@H]2CN1C(=O)c1ccccc1` gave a composite z-score of 0.595.
For `COC(=O)[C@]1(Cc2ccccc2CN=[N+]=[N-])N=C(c2ccc(OCCCO)cc2)O[C@@H]1c1ccccc1CN=[N+]=[N-]`, the composite z-score was 0.728.
With `C=CCN1C(=O)[C@@]2(O[C@@H](CCn3cc([C@H](O)c4ccccc4)nn3)[C@H]([Si](C)(C)c3ccc(OC)cc3)[C@H]2C)c2cc(NC(=O)c3ccc(OC)cc3)ccc21` the composite z-score was 0.189.
`CCCC[C@@H](O)C1=C(COc2ccccc2)Cn2c(=O)n(-c3ccccc3)c(=O)n2[C@H]1CO` was tested, and the composite z-score was 0.628.
Compound `CC[C@@H]1[C@@H]2C3C(=O)N(CC)C(=O)C3CC(=O)[C@@H]2[C@H](c2ccc(C)cc2)N1S(=O)(=O)c1ccc(C)cc1` (stereo partly specified) has a composite z-score of 0.73.
`COc1ccc([Si](C)(C)[C@@H]2[C@@H](CC(=O)N3Cc4ccccc4C[C@H]3CO)O[C@]3(C(=O)N(Cc4cccc(N5CCCCC5=O)c4)c4ccccc43)[C@H]2C)cc1` was tested, and the composite z-score was 0.737.

From PubChem BioAssay
